{
  "source": "PubChem BioAssay",
  "note": "The source made the active and inactive calls. How the calls were made is not given here.",
  "data": [
    {"biological_target": "Pantothenate synthetase (Mycobacterium tuberculosis (strain ATCC 25618 / H37Rv)) (UniProt P9WIL5)", "sequence (P9WIL5 whole entry, looked up)": "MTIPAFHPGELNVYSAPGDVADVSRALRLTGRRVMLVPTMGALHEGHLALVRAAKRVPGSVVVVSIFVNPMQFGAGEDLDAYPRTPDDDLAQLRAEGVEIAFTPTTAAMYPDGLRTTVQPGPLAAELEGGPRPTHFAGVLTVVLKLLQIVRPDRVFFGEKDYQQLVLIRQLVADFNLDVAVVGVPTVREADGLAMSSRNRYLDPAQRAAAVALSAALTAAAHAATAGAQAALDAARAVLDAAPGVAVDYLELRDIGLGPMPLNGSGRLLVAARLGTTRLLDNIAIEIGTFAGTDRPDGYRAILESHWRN", "experiment": "Recombinant Mtb pantothenate synthetase (PanC) inhibitors, coupled enzyme, confirmatory (AID 375);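 further: 0% = full reaction with vehicle and 100% = no enzyme background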", "details": "coupled enzyme assay; at 10 µM, stronger effect = higher value", "values": [
      {"smiles": "COc1ccc(CC(=O)Nc2c3c(nn2-c2cccc(Cl)c2)CS(=O)(=O)C3)cc1", "inhibition": "0% (inactive)"},
      {"smiles": "CC(=O)Nc1ccc(S(=O)(=O)N2CCN(C(C)CCc3ccccc3)CC2)cc1", "note": "(stereo unspecified)", "inhibition": "2% (inactive)"},
      {"smiles": "Cc1csc(NC(=O)c2cccc(S(=O)(=O)N3CCCCC3)c2)n1", "inhibition": "0% (inactive)"},
      {"smiles": "Cc1ccc2c(c1)C(O)(CC(=O)c1ccc3c(c1)OCO3)C(=O)N2", "note": "(stereo unspecified)", "inhibition": "0% (inactive)"},
      {"smiles": "CC(C)N(C(=O)CSc1nnc(NC(=O)C2CCC2)s1)C(C)C", "inhibition": "0% (inactive)"},
      {"smiles": "CC(C)CCN1CC(C(=O)NCc2ccccc2)CC1=O", "note": "(stereo unspecified)", "inhibition": "0% (inactive)"},
      {"smiles": "CCC1CCCCN1C(=O)CSc1nnc(-c2ccc(OC)cc2)o1", "note": "(stereo unspecified)", "inhibition": "0% (inactive)"},
      {"smiles": "O=C(Cc1ccccc1)Nc1ccc(CN2CCOCC2)cc1", "inhibition": "0% (inactive)"},
      {"smiles": "COc1ccccc1-c1nc2n(n1)C(c1cccs1)C(C(=O)Nc1cccnc1)=C(C)N2", "note": "(stereo unspecified)", "inhibition": "0% (inactive)"},
      {"smiles": "Cc1ccc2nc(NC(=O)C3CCCN(S(=O)(=O)c4cnc[nH]4)C3)sc2c1", "note": "(stereo unspecified)", "inhibition": "1% (inactive)"},
      {"smiles": "CCOC(=O)c1[nH]c(C)c(C(=O)Nc2ccc(Cl)cc2)c1C", "inhibition": "0% (inactive)"},
      {"smiles": "Cc1c(N=C2SCC(=O)N2c2c(C)n(C)n(-c3ccccc3)c2=O)c(=O)n(-c2ccccc2)n1C", "inhibition": "3% (inactive)"},
      {"smiles": "COC(=O)c1cc(Oc2ccc(C(=O)OC)cc2N)cc(C(=O)OC)c1", "inhibition": "0% (inactive)"},
      {"smiles": "COc1ccc(C2=NOC(C(=O)NCc3ccc(F)cc3)C2)cc1OC", "note": "(stereo unspecified)", "inhibition": "0% (inactive)"},
      {"smiles": "CCN(CC)c1ccc2c(C)c(-c3ccc(N)cc3)c(=O)oc2c1", "inhibition": "10% (inactive)"},
      {"smiles": "Clc1ccccc1OCc1nn2c(-c3ccncc3)nnc2s1", "inhibition": "0% (inactive)"}
    ]}
  ]
}
